The supplement of paper PMC11732987, “Enantioselective OTUD7B fragment discovery through chemoproteomics screening and high-throughput optimisation” (Communications Chemistry, 2025)

Tests used:
Assay in all cases: log2 ratio of Biotin-Ahx-Ub-VS probe labelling (fragment/DMSO); higher = less target engagement (more negative = stronger competition), active = hit call of the paper (q ≤ 0.05, log2 ratio ≤ -1)
Conditions in all cases: compound concentration: 200 uM; treatment time: 3 h
USP34 = USP34 (UniProt Q70CQ2)
Chain of USP34 (Q70CQ2 whole entry, the tested form may be a part): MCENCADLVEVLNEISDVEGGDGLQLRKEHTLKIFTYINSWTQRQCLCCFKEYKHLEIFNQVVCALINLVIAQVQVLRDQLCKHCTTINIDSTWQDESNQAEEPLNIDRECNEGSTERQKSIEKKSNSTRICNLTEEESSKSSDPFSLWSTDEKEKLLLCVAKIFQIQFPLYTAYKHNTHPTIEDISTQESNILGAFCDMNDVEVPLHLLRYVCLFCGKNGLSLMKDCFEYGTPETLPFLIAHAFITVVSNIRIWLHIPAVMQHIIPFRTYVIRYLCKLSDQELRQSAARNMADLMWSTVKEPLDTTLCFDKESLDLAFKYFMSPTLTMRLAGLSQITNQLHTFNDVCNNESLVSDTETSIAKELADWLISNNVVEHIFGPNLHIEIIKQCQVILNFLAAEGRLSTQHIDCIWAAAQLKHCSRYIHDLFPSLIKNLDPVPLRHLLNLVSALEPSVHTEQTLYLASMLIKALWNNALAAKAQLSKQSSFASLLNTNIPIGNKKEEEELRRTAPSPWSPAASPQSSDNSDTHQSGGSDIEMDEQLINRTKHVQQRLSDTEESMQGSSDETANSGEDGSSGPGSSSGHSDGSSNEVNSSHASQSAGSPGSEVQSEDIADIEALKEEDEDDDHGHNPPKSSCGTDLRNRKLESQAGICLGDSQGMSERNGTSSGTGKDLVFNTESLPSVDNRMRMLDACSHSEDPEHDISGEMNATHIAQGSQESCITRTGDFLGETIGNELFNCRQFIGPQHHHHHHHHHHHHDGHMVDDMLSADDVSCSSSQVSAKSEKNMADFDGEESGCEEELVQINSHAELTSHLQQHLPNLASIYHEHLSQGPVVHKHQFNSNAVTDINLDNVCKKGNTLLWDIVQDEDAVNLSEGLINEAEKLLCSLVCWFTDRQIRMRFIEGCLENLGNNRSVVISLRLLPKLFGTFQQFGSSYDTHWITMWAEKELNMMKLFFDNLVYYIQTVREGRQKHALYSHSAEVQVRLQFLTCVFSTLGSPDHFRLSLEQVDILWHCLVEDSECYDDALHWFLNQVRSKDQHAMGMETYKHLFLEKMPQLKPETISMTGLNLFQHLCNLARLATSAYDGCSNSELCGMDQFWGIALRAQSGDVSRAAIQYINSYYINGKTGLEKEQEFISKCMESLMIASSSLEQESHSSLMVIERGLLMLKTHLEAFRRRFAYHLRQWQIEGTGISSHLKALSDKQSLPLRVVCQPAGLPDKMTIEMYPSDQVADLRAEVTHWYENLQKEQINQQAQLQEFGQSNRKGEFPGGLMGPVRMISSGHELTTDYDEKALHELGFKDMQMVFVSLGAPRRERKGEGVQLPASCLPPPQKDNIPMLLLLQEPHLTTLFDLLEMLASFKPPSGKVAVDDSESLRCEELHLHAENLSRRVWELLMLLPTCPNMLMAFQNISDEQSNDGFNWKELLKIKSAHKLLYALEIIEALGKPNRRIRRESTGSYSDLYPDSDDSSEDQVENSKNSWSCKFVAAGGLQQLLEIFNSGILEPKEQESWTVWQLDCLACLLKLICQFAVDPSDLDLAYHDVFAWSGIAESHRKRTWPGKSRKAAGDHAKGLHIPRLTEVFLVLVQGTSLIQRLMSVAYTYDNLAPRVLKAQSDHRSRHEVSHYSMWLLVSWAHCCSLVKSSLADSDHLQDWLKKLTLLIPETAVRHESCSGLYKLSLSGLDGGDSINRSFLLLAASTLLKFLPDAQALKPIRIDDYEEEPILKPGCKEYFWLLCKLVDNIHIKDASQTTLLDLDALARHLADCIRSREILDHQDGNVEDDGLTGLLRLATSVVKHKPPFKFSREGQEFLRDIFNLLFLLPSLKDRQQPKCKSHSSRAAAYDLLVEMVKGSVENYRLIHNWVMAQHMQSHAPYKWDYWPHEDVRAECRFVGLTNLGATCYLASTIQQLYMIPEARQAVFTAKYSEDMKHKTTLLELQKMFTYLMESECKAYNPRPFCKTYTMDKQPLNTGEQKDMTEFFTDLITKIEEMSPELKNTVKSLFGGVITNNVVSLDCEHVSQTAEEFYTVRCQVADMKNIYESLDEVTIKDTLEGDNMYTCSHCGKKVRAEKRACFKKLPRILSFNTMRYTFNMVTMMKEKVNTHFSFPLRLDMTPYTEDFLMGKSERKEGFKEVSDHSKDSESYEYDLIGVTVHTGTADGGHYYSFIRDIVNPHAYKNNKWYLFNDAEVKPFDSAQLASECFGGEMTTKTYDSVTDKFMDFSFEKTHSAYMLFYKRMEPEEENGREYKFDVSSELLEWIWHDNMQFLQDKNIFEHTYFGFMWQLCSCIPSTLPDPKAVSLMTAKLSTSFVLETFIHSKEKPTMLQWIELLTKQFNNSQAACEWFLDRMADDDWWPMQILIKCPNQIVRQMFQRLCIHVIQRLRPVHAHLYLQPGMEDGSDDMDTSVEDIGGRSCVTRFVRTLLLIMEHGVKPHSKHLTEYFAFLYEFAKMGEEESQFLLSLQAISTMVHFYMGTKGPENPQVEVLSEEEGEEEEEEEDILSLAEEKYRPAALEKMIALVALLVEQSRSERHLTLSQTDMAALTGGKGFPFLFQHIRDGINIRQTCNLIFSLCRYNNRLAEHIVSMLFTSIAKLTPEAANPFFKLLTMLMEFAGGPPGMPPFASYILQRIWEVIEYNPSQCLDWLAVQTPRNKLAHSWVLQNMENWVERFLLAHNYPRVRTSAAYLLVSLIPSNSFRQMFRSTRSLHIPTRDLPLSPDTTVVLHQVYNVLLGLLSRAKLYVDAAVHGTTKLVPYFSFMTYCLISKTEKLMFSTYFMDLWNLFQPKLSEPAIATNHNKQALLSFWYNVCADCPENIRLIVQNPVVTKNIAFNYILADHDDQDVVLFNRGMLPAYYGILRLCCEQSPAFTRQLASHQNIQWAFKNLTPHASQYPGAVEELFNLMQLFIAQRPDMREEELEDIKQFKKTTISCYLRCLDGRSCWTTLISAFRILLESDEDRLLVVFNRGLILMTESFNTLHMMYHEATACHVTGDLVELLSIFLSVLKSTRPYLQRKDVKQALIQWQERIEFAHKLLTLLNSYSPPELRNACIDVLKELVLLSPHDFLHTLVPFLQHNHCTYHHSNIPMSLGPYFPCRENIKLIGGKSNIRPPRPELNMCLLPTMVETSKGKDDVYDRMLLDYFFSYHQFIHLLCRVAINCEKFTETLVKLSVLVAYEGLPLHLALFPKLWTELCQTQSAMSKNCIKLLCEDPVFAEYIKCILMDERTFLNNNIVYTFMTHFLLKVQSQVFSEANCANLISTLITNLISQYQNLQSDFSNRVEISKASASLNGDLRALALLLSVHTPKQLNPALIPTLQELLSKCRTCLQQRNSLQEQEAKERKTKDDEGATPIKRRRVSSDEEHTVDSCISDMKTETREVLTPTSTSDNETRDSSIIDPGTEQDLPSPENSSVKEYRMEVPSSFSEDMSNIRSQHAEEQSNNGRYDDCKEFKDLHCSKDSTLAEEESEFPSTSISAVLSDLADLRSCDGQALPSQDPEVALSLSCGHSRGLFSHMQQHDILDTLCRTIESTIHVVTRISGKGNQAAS
Procedure, shortened: (§1)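 Average log2 ratios of fragment over vehicle were obtained by unpaired t-test from global-median-normalised Spectronaut label-free quantities. Proteins with ≥2 unique peptides were included. HEK293T lysate (495 µg per sample) was treated in triplicate with fragment at 200 µM or vehicle for 3 h, then with Biotin-Ahx-Ub-VS at 0.5 µM final for 1 h, and labelled DUBs were NeutrAvidin-enriched and run by diaPASEF LC-MS/MS.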

USP36 = target: T1, USP36 (UniProt Q9P275)
T1 sequence (whole entry): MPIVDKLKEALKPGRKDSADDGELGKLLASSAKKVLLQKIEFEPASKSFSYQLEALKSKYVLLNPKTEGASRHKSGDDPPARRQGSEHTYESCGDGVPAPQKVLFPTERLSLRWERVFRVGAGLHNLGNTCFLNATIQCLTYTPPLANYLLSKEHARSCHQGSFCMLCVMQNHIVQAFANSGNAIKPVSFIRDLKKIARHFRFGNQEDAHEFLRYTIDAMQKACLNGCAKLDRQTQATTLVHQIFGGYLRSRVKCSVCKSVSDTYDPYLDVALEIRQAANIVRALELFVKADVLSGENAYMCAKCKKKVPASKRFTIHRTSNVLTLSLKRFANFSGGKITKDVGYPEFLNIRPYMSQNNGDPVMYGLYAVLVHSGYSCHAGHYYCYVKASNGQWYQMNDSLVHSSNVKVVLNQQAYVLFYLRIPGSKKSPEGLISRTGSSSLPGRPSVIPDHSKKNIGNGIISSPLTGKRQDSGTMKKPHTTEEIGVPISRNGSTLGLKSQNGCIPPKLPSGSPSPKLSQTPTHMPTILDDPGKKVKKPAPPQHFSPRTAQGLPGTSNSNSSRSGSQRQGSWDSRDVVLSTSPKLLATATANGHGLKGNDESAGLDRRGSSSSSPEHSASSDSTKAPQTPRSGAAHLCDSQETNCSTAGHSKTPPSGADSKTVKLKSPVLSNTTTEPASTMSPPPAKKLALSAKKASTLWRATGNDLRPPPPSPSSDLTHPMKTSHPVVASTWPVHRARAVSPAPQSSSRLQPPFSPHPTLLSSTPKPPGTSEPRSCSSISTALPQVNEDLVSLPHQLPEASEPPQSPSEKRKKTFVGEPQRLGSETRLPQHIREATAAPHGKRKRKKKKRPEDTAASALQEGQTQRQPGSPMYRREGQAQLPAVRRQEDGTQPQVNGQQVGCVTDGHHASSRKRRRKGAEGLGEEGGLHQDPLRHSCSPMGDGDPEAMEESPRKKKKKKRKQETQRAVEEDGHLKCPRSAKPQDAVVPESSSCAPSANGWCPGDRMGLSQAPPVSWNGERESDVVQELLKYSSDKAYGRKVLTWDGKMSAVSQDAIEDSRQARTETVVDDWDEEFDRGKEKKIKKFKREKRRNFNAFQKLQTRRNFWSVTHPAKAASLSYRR
Procedure, shortened: as §1

USP38 = target: T2, USP38 (UniProt Q8NB14)
T2 sequence (whole entry): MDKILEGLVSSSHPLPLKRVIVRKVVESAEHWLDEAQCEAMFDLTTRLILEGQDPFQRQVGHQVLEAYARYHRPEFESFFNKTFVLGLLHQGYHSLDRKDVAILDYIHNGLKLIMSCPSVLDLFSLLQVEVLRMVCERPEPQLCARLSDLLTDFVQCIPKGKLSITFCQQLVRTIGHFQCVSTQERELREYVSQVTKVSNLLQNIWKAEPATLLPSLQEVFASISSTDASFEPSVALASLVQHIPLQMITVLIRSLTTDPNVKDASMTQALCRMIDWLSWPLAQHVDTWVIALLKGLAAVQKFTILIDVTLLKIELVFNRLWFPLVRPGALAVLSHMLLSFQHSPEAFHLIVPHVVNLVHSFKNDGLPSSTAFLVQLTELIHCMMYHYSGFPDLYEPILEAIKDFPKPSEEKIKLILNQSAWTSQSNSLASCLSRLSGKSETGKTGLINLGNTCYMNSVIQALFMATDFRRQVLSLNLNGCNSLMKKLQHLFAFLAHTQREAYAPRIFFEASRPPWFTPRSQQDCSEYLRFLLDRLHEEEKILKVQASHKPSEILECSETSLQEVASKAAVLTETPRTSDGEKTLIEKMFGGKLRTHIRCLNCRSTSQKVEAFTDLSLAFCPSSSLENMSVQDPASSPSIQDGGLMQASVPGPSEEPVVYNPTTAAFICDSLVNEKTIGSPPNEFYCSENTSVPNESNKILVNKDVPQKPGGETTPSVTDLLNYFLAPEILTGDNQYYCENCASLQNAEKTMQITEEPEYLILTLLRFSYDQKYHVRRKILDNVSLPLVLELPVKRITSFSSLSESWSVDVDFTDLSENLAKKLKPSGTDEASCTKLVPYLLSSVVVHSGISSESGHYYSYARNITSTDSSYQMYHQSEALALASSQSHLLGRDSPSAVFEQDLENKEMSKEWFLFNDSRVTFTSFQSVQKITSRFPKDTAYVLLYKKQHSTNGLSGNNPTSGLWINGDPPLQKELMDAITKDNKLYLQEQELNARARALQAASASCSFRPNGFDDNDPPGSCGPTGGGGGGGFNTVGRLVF
Procedure, shortened: as §1

USP39 = target: T3, USP39 (UniProt Q53GS9)
T3 sequence (whole entry): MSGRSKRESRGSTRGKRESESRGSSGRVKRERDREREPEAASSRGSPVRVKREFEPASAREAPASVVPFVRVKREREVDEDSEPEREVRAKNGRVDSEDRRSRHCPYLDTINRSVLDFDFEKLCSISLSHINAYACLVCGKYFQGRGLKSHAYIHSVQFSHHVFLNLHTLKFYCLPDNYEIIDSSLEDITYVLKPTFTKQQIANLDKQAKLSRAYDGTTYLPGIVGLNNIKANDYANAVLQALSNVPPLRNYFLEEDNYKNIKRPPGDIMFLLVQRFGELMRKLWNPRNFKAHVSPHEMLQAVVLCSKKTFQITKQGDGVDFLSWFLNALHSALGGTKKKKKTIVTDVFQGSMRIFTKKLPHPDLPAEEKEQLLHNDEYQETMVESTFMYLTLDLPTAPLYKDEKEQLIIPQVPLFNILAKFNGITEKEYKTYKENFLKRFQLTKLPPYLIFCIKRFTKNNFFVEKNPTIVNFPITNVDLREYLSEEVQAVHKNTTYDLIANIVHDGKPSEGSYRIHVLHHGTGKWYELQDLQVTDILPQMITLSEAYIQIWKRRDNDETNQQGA
Procedure, shortened: as §1

USP4 = target: T4, USP4 (UniProt Q13107)
T4 sequence (whole entry): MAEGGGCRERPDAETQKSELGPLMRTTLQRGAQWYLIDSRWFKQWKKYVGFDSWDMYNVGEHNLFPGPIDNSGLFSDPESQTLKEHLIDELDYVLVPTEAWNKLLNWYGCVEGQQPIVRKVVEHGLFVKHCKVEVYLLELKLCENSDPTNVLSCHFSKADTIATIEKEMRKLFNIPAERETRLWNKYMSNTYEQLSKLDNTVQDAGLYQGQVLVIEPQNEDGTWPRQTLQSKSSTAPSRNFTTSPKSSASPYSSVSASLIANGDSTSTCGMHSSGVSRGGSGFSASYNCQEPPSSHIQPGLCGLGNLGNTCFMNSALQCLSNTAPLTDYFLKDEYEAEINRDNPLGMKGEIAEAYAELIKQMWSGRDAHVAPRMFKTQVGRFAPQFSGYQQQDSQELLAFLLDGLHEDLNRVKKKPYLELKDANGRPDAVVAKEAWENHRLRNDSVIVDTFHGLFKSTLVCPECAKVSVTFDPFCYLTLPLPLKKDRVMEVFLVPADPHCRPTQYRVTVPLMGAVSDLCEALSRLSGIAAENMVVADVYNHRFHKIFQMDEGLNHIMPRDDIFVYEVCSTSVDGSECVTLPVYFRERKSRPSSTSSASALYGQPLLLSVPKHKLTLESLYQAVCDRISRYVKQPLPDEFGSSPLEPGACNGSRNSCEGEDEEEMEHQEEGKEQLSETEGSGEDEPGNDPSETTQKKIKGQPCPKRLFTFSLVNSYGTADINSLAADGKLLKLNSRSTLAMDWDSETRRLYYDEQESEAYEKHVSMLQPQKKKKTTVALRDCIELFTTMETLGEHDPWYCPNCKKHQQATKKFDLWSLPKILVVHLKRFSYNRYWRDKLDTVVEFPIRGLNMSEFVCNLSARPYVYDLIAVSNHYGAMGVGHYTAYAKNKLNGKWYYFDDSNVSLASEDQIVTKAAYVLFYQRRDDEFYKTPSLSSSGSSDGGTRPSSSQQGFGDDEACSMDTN
Procedure, shortened: as §1

Measured: log2 ratio of Biotin-Ahx-Ub-VS probe labelling

Cc1nc(-c2cccc(NC(=O)CCl)c2)cs1
inactive: USP34 -0.392 | USP36 0.0209 | USP38 -0.179 | USP39 0.188 | USP4 -0.239
